Laboratory results published in PubChem BioAssay (EPA / NIEHS).
Values joined by “and” are separate entries in the source; they are usually repeats but may differ in a detail not shown here. Equal entries are not always repeated. Inconclusive results are not listed. Active and inactive are the calls of the source. Rule for the calls: active = hit-call score of the fitted dose curve at least 0.9, where 1 is the maximum; inconclusive = response in the unintended direction; inactive = score below 0.9.

How the values were obtained:
[1] = molecular target: human FYN Proto-Oncogene, Src family Tyrosine Kinase (Fyn), FYN (gene 2534) (UniProt P06241); assay: NVS_ENZ_hFyn: NovaScreen (NVS) Enzymatic Assay for human FYN Proto-Oncogene, Src family Tyrosine Kinase (Fyn) (AID 2283161)
Summary of the method: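 Recombinant enzyme with fluorescent substrate, product separated by electrophoretic mobility shift; read 1 h after dosing. Duplicate 25 uM single-point screen, actives retested in concentration series; loss of signal vs DMSO.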

[2] = molecular target: human IkappaB Kinase alpha (IKKa), CHUK (gene 1147) (UniProt O15111); assay: NVS_ENZ_hIKKa: NovaScreen (NVS) Enzymatic Assay for human IkappaB Kinase alpha (IKKa) (AID 2283167)
Summary of the method: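 Cell-free recombinant human IKKa with fluorescent substrate, product separated by electrophoretic mobility shift; read 1 hour after dosing. Primary screen duplicate at 25 uM, actives then concentration-response up to 50 uM; loss of signal relative to DMSO.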

[3] = molecular target: human Ephrin type-A Receptor 2 (EphA2), EPHA2 (gene 1969) (UniProt P29317); assay: NVS_ENZ_hEphA2: NovaScreen (NVS) Enzymatic Assay for human Ephrin type-A Receptor 2 (EphA2) (AID 2283155)
Summary of the method: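 Cell-free recombinant EphA2 kinase with specific substrate, 1 h, fluorescence with electrophoretic mobility-shift separation of substrate and product. Primary screen at 25 uM in duplicate; hits retested in singleton concentration-response up to 50 uM, referenced to DMSO.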

[4] = molecular target: human Ephrin type-A Receptor 1 (EphA1), EPHA1 (gene 2041) (UniProt P21709); assay: NVS_ENZ_hEphA1: NovaScreen (NVS) Enzymatic Assay for human Ephrin type-A Receptor 1 (EphA1) (AID 2283158);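 note: activity is signal loss versus DMSO meaning EphA1 kinase inhibition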
Summary of the method: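 Cell-free kinase activity with recombinant protein, 1 hour after dosing; product separated by electrophoretic mobility shift, fluorescence read. Primary screen at 25 uM in duplicate; hits run as concentration-response up to 50 uM, relative to DMSO.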

[5] = molecular target: human Fibroblast Growth Factor Receptor 1 (FGFR1), FGFR1 (gene 2260) (UniProt P11362); assay: NVS_ENZ_hFGFR1: NovaScreen (NVS) Enzymatic Assay for human Fibroblast Growth Factor Receptor 1 (FGFR1) (AID 2283159);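 for AC50: hits lower the signal so potencies describe inhibitors of the kinase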
Summary of the method: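 Cell-free recombinant kinase with fluorescent substrate, product separated by electrophoretic mobility shift; read 1 hour after dosing, loss of signal relative to DMSO. Initial screen in duplicate at 25 uM, actives followed in concentration series.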

[6] = molecular target: Protein deacetylase HDAC6 (Homo sapiens) (UniProt Q9UBN7); assay: NVS_ENZ_hHDAC6: NovaScreen (NVS) Enzymatic Assay for human Histone Deacetylase 6 (HDAC6) (AID 2283164)
Experimental: NVS_ENZ_hHDAC6 is a biochemical, single-readout assay that uses extracted gene-proteins in a cell-free assay. Measurements were taken 1 hour after chemical dosing in a 384-well plate.NVS_ENZ_hHDAC6 is one of one assay component(s) measured or calculated from the NVS_ENZ_hHDAC6 assay. It is designed to make measurements of enzyme activity, a form of enzyme reporter, as detected with fluorescence intensity signals by Fluorescence and electrophoretic mobility shift technology.Data from the assay component NVS_ENZ_hHDAC6 was analyzed into 1 assay endpoint. This assay endpoint, NVS_ENZ_hHDAC6, was analyzed in the positive analysis fitting direction relative to DMSO as the negative control and baseline of activity. Using a type of enzyme reporter, loss-of-signal activity can be used to understand changes in the enzymatic activity as they relate to the gene HDAC6. Furthermore, this assay endpoint can be referred to as a primary readout, because this assay has produced multiple assay endpoints where this one serves a enzymatic activity function. To generalize the intended target to other relatable targets, this assay endpoint is annotated to the hydrolase intended target family, where the subfamily is histone deacetylase. […]

[7] = molecular target: Glycogen synthase kinase-3 beta (Homo sapiens) (UniProt P49841); assay: NVS_ENZ_hGSK3b: NovaScreen (NVS) Enzymatic Assay for human Glycogen Synthase Kinase-3 beta (GSK3b) (AID 2283165)
Summary of the method: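 Recombinant enzyme with specific fluorescent substrate, 1 h, product separated by electrophoretic mobility shift. Primary duplicate screen at 25 uM; actives (e.g. 30% inhibition) followed in singleton concentration-response to 50 uM. Signal loss fitted versus DMSO.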

[8] = molecular target: human Ephrin type-B Receptor 2 (EphB2), EPHB2 (gene 2048) (UniProt P29323); assay: NVS_ENZ_hEphB2: NovaScreen (NVS) Enzymatic Assay for human Ephrin type-B Receptor 2 (EphB2) (AID 2283156)
Summary of the method: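 Recombinant kinase with fluorescent substrate, product separated by electrophoretic mobility shift, read 1 h after dosing. Duplicate 25 uM screen, then singleton concentration-response to 50 uM max; loss of signal versus DMSO.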

[9] = molecular target: human Esterase Plasma (ES), BCHE (gene 590) (UniProt P06276); assay: NVS_ENZ_hES: NovaScreen (NVS) Enzymatic Assay for human Esterase Plasma (ES) (AID 2283157)
Summary of the method: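 Esterase from human plasma, cell-free, colorimetric absorbance read 0.25 h after dosing. Screened at 25 uM in duplicate, with threshold-passing chemicals run in concentration-response up to 50 uM; loss of signal fitted versus DMSO.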

[10] = molecular target: Histone deacetylase 3 (Homo sapiens) (UniProt O15379); assay: NVS_ENZ_hHDAC3: NovaScreen (NVS) Enzymatic Assay for human Histone Deacetylase 3 (HDAC3) (AID 2283163)
Summary of the method: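 Recombinant human HDAC3 with fluorescent substrate, 1 h after dosing; product separated from substrate by electrophoretic mobility shift and read by fluorescence. Primary screen at 25 uM in duplicate; actives (e.g. ≥30% inhibition) retested in concentration-response up to 50 uM.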

Sequence of human Esterase Plasma (ES), BCHE (gene 590) (P06276 whole entry, looked up): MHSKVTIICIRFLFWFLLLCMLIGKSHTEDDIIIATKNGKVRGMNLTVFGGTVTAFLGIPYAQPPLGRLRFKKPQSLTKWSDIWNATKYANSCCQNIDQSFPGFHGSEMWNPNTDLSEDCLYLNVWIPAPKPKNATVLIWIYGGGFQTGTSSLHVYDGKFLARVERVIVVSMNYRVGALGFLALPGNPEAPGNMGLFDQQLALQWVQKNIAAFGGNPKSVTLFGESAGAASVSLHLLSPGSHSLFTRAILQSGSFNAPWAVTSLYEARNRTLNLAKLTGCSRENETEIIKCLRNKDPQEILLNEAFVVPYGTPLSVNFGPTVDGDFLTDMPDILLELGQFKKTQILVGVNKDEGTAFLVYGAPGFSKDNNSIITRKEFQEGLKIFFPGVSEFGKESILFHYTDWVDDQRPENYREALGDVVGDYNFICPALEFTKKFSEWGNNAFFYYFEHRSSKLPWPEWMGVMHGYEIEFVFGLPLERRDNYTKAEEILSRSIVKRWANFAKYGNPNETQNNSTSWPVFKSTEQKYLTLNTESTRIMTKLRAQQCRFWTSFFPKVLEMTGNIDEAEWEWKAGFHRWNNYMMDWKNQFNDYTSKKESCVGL
Sequence of human FYN Proto-Oncogene, Src family Tyrosine Kinase (Fyn), FYN (gene 2534) (P06241 whole entry, looked up): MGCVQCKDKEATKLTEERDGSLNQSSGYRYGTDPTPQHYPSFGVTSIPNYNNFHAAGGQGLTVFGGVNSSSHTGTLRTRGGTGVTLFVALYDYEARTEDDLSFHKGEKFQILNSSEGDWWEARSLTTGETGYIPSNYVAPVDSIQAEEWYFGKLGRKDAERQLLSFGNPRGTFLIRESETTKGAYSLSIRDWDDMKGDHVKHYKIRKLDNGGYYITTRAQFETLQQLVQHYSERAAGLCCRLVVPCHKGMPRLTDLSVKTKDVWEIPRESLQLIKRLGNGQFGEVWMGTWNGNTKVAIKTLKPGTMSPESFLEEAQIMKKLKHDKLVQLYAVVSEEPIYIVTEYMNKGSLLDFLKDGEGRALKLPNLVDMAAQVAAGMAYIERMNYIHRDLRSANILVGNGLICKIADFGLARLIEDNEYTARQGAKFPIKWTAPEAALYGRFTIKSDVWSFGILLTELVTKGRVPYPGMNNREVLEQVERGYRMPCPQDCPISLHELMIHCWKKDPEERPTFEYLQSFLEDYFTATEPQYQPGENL
Sequence of human IkappaB Kinase alpha (IKKa), CHUK (gene 1147) (O15111 whole entry, looked up): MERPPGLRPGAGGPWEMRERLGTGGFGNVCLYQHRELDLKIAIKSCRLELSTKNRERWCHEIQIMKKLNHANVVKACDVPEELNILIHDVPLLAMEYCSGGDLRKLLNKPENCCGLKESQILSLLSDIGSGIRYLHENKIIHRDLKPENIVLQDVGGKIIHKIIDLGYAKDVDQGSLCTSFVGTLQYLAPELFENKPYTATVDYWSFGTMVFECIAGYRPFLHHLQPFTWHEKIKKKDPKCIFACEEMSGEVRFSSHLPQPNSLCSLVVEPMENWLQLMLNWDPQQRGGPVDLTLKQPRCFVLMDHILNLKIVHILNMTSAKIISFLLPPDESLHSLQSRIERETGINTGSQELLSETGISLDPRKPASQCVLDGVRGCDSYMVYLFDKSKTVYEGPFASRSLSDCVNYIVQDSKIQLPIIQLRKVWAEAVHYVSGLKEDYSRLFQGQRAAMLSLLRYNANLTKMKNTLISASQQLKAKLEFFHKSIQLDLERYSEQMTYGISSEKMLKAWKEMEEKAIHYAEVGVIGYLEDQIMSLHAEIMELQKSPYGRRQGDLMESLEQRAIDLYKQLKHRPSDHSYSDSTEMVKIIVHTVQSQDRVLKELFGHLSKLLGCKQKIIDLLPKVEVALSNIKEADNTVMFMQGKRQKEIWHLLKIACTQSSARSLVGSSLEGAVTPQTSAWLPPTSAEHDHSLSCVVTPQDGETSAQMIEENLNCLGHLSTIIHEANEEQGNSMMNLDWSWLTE
Sequence of human Ephrin type-A Receptor 2 (EphA2), EPHA2 (gene 1969) (P29317 whole entry, looked up): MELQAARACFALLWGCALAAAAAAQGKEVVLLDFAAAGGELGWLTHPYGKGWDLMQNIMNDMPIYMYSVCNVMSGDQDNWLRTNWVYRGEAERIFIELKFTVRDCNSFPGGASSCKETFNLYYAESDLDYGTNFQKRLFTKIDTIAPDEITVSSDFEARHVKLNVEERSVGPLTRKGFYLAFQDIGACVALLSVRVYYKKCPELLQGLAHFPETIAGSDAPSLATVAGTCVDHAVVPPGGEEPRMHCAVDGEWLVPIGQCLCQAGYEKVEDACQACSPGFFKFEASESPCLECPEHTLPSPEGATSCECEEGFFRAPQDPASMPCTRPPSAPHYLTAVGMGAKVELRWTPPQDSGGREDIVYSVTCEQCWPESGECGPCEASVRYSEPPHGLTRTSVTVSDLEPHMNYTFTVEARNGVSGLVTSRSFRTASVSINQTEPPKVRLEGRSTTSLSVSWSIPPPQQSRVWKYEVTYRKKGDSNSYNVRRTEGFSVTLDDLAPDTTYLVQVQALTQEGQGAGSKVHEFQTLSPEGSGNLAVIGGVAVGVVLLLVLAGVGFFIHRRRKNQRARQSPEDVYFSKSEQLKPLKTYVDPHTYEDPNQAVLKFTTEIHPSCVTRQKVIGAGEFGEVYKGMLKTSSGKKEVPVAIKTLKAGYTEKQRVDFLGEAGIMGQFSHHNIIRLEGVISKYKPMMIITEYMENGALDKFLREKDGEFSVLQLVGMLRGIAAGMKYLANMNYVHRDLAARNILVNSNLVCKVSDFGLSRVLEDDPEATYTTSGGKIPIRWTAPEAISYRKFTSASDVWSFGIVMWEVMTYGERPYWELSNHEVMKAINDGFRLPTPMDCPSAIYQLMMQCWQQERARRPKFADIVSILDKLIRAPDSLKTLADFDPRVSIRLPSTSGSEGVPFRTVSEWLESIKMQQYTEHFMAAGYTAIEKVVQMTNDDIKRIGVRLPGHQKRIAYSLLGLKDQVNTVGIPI
Sequence of human Fibroblast Growth Factor Receptor 1 (FGFR1), FGFR1 (gene 2260) (P11362 whole entry, looked up): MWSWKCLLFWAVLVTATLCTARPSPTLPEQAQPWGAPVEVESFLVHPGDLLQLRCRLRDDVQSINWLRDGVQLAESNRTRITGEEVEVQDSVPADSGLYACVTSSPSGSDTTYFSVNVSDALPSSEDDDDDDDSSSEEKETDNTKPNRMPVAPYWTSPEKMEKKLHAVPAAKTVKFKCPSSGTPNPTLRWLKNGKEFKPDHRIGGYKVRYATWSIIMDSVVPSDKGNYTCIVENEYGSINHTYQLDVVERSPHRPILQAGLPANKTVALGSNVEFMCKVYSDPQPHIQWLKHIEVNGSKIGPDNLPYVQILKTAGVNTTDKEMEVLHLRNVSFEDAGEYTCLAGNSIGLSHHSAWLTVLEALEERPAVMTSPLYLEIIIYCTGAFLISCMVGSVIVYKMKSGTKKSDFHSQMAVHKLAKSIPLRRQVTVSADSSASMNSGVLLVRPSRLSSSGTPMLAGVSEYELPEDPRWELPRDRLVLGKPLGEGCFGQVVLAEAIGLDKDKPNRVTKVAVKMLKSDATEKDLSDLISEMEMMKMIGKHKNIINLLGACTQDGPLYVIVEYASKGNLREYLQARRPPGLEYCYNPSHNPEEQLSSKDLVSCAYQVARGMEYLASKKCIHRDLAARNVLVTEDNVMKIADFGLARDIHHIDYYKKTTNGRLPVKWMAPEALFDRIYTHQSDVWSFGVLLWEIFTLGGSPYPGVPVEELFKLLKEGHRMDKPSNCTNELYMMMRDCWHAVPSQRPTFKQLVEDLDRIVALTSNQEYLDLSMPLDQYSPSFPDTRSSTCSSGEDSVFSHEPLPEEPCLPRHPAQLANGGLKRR
Sequence of human Ephrin type-A Receptor 1 (EphA1), EPHA1 (gene 2041) (P21709 whole entry, looked up): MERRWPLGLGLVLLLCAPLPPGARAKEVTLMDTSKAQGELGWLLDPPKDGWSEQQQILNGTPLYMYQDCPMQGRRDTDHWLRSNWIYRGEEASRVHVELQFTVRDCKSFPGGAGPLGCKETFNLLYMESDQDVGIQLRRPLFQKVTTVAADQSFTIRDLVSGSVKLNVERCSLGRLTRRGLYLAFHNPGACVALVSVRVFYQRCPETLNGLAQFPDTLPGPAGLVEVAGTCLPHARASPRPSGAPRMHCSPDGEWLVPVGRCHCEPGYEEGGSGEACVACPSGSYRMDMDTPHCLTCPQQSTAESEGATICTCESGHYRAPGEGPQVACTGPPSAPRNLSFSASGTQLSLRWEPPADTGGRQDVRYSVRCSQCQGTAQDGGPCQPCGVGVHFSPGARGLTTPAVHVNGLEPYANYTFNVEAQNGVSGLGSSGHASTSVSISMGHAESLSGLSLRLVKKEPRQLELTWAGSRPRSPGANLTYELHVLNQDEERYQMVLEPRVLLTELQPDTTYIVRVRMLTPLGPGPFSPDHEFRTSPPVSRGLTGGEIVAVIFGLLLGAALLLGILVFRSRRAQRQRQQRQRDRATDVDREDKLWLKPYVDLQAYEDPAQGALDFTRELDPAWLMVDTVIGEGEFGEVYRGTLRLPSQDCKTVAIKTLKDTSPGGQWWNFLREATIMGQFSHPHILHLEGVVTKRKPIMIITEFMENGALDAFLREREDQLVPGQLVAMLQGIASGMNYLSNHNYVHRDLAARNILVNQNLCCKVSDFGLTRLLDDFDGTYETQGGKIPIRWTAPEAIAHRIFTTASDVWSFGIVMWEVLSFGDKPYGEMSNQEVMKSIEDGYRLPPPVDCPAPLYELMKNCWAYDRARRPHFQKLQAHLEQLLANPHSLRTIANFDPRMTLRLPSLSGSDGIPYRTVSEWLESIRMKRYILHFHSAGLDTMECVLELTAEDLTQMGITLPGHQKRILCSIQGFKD
Sequence of Glycogen synthase kinase-3 beta (Homo sapiens) (P49841 whole entry, looked up): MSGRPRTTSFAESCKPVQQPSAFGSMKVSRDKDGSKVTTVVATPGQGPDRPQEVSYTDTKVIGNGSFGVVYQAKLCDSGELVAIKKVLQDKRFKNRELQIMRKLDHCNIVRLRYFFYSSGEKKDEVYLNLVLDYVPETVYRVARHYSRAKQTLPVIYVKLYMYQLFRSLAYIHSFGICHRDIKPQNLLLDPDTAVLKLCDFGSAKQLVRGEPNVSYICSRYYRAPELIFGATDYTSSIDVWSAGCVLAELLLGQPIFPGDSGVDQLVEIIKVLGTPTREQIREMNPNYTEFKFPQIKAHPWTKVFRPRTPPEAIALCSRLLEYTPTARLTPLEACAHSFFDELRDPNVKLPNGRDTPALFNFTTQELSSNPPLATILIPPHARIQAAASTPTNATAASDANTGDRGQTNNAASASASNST

## O=C(O)C(F)(F)C(F)(F)C(F)(F)C(F)(F)C(F)(F)C(F)(F)C(F)(F)F
[1]
  outcome: inactive
[2]
  outcome: inactive

## CC1(C)C(C=C(Cl)Cl)C1C(=O)OC(C#N)c1ccc(F)c(Oc2ccccc2)c1 (stereo unspecified)
[3]
  outcome: inactive

## ClC1C(Cl)C(Cl)C(Cl)C(Cl)C1Cl (stereo unspecified)
[4]
  outcome: inactive
[5]
  outcome: inactive
[6]
  AC50: 0.00517 µM (active)

## N#Cc1c(Cl)c(Cl)c(Cl)c(C#N)c1Cl
[7]
  AC50: 25 µM (active)

## O=[N+]([O-])/N=C1\NCCN1Cc1ccc(Cl)nc1
[3]
  outcome: inactive
[4]
  outcome: inactive

## Oc1ccc(Cl)cc1Cc1ccccc1
[3]
  outcome: inactive
[8]
  outcome: inactive
[9]
  outcome: inactive
[7]
  outcome: inactive

## Oc1cc(Cl)ccc1Oc1ccc(Cl)cc1Cl
[3]
  outcome: inactive
[5]
  outcome: inactive

## COP(=S)(OC)Oc1ccc([N+](=O)[O-])cc1
[9]
  outcome: inactive

## COC(=O)c1ccccc1S(=O)(=O)NC(=O)N(C)c1nc(C)nc(OC)n1
[1]
  outcome: inactive

## CNC(=O)/C=C(\C)OP(=O)(OC)OC
[9]
  AC50: 18.3 µM (active)

## CNC(=O)Oc1cccc(N=CN(C)C)c1
[9]
  outcome: inactive

## CC[C@H](C)[C@H]1O[C@]2(C=C[C@@H]1C)C[C@@H]1C[C@@H](C/C=C(\C)[C@@H](O[C@H]3C[C@H](OC)[C@@H](O[C@H]4C[C@H](OC)[C@@H](O)[C@H](C)O4)[C@H](C)O3)[C@@H](C)/C=C/C=C3\CO[C@@H]4[C@H](O)C(C)=C[C@@H](C(=O)O1)[C@]34O)O2 (tested in a mixture with another compound)
[5]
  outcome: inactive

## O=C(NC(=O)c1c(F)cccc1F)Nc1ccc(OC(F)(F)C(F)OC(F)(F)F)c(Cl)c1 (stereo unspecified)
[10]
  outcome: inactive

## CC(C)N(C(=O)COc1nnc(C(F)(F)F)s1)c1ccc(F)cc1
[9]
  AC50: 11.8 µM (active)

## O=C(O)COc1ccc(Cl)cc1Cl
[2]
  outcome: inactive

## CC(C)(C)C(O)C(Oc1ccc(Cl)cc1)n1cncn1 (stereo unspecified)
[5]
  outcome: inactive

## CCOCN(C(=O)CCl)c1c(C)cccc1CC
[8]
  outcome: inactive

## COP(=O)(OC)OC=C(Cl)Cl
[9]
  AC50: 7.13 µM (active)

## CC(C)OC(=O)Nc1cccc(Cl)c1
[9]
  outcome: inactive

## O=S(=O)(O)C(F)(F)C(F)(F)C(F)(F)C(F)(F)C(F)(F)C(F)(F)C(F)(F)C(F)(F)F
[3]
  AC50: 15.8 µM (active)
[5]
  AC50: 39.7 µM (active) and 24.3 µM (active)
[1]
  AC50: 47 µM (active)
[10]
  AC50: 17.4 µM (active) and 10.3 µM (active)
[7]
  AC50: 39.3 µM (active)
[2]
  AC50: 27.2 µM (active) and 25.9 µM (active)

## CNC(=O)CSP(=S)(OC)OC
[3]
  outcome: inactive
[4]
  outcome: inactive
[5]
  outcome: inactive
